Results published in PubChem BioAssay AID588675 (Johns Hopkins Ion Channel Center, 2011).
In all, about 310,000 compounds went through this assay and about 1,900 (0.61%) were called active. The sample holds actives, similar compounds and a random draw of the others, so the mix is not that of the screen.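 The calls were made as follows: active = plate-corrected calcium response at least 3 library SD above typical, normal starting fluorescence, not activating the receptor alone; inactive = the rest.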

These compounds were tested against Mas-related G-protein coupled receptor member X1 (Homo sapiens) (UniProt Q96LB2) (assay: positive allosteric modulators of MrgX1, primary screen, HEK293 cells, Fluo-4 calcium flux (AID 588675;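 also: compound read alongside a low EC10 to EC30 dose of BAM8-22 agonist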;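 as to B-score: peak minus trough fluorescence over baseline measured at the second addition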)). Conditions: MrgX1-HEK293, Fluo-4 calcium flux, FDSS, at 10 µM; stronger effect = higher value.
Sequence of Mas-related G-protein coupled receptor member X1 (Homo sapiens) (Q96LB2 whole entry, looked up): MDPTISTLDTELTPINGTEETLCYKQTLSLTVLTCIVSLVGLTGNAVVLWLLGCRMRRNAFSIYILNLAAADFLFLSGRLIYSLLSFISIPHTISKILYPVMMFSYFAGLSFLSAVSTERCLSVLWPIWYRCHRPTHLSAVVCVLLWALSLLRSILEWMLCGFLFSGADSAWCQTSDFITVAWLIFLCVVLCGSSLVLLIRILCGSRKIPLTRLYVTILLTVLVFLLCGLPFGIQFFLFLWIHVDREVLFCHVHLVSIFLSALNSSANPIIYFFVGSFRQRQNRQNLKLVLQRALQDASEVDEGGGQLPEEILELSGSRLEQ

B-score, inactive:
Cc1occc(=O)c1OCc1ccc(F)cc1
Cc1ccc([C@@H]2CC=C(C(=O)O)[C@H](c3cccc(Cl)c3)N2S(=O)(=O)c2ccc(C)cc2)cc1
Cc1nc2sccn2c(=O)c1S(=O)(=O)NCCc1ccccc1
Cc1ccc(C2=N/C(=C\c3ccc(OS(=O)(=O)c4ccc(C)cc4)cc3)C(=O)O2)cc1
CCC1=C(OC(=O)N(CC)CC)N2C(=O)OC(=NCC3CC3)[C@]2(C)[C@H]2C1=CC[C@H]1C(=O)N(CC(=O)OC)C(=O)[C@H]12
Cc1c(CC(=O)NCCCCCC(=O)O)c(=O)oc2cc3occ(-c4ccccc4)c3cc12
COC(CNC(=O)Cn1ncc2ccsc2c1=O)OC
O=C(Nc1ncc([N+](=O)[O-])s1)C1COc2ccccc2O1 (stereo not drawn)
Cc1cc(NC(=O)CS(=O)(=O)c2cn(C)c3ccccc23)no1
O=C(Cc1ccccc1)N1N=C(c2ccncc2)CC1(O)C(F)(F)F (stereo not drawn)
Clc1ncn(CCOc2ccccc2)c1Cl
C#CCOCCOCCOCCNc1nc(N2CCN(C(=O)[C@H](CCCCN)n3cc(CCC(=O)O)nn3)CC2)nc(N2CCN(C(=O)[C@H](CCCCN)n3cc(CC(C)O)nn3)CC2)n1 (stereo partly drawn)
O=C(Nc1sc2c(c1C(=O)O)CCC2)c1ccccc1F
CCOc1cccc(NC(=O)CC#N)c1
Cc1ccc(NC(=O)C(C)OC(=O)Cc2c[nH]c3ccccc23)cc1S(=O)(=O)N1CCOCC1 (stereo not drawn)
CSc1nc(C)nc2c1c(=O)n(C)c(=O)n2C
COC(=O)c1ccc(CN2CCN(CCCc3ccccc3)C(CCO)C2)cc1 (stereo not drawn)
COc1ccc(S(=O)(=O)N2CCC(C(=O)N3CCc4ccccc4C3)CC2)cc1OC
Cc1nnc(NCCO)c2ccccc12
Cc1ccc(-n2[nH]c(C)c(/C=N/N3C(=O)c4cccc5cccc(c45)C3=O)c2=O)cc1
CCCC(=O)Nc1ncnc2c1ncn2[C@@H]1O[C@@H]2OP(=O)(O)OC[C@H]2[C@H]1OC(=O)CCC
COc1ccc(N2C(=O)C(Cc3ccccc3)NC2=S)cc1 (stereo not drawn)
O=[N+]([O-])c1ccc2oc(-c3cccc(O)c3)nc2c1
COc1ccc(Cc2nnc(SCC(=O)Nc3ccc(C)c(C)c3)o2)cc1OC
COC(=O)[C@]1(S(=O)(=O)c2ccccc2)C[C@@H]2ON=C(c3ccc(OC)cc3)[C@@H]2C1
Cc1ccc(S(=O)(=O)N2[C@@H](c3cccc(Cl)c3)C(C(=O)O)=CC[C@H]2c2ccc(Cl)c(Cl)c2)cc1
O=C(/C=C/c1ccc(F)cc1)NC(=S)NNC(=O)c1cccnc1
CCOc1ccc(NC(=O)N2CCN(CC)CC2)cc1
COc1ccc(CCNC(=O)c2ccccc2-c2ccccc2C(=O)O)cc1OC
CCOC(=O)c1cccc(NC(=O)C2CCN(c3ncnc4c3nc3n4CCCCC3)CC2)c1
C=CCOc1ccccc1NC(=O)CN1C(=O)CNC1=O
CCCCOP(=O)(c1ccc(N(C)C)cc1)C(O)c1cc(OC)ccc1OC (stereo not drawn)
Cc1cccc(NC(=O)CCN2CC(C)CC(C)C2)c1 (stereo not drawn)
COc1cccc(Oc2ccc(N)cc2)c1
OCC[C@H]1C[C@H](O)[C@@H](O)[C@]2(CCc3ccccc3O2)O1
N#CCC(=O)NC1CCC(CC2CCC(NC(=O)CC#N)CC2)CC1 (stereo not drawn)
Cc1ccc(S(=O)(=O)N2CCOCC2)cc1C(=O)Nc1ccccc1N1CCCC1
Cn1c(=O)[nH]c(=O)c2c1nc(CN1CCN(c3ccccc3F)CC1)n2CCc1ccccc1
Cc1ccccc1NC(=O)c1nn(-c2ccc(F)c(F)c2)ccc1=O
CC(C)(Oc1ccc(C2CC2(Cl)Cl)cc1)C(=O)O (stereo not drawn)
CCC(=O)NC(=Nc1nc2ccccc2s1)NC(=O)CC
Cc1nn(-c2ccc([N+](=O)[O-])cc2)c(N)c1-c1ccccc1
COc1cc(Nc2nc3ccc(Cl)cc3n3cnnc23)cc(OC)c1OC
COCc1[nH][nH]c(=O)c1C=Nc1ccc(F)cc1F
O=C(O)CCN=C1CCc2ccccc2N1
Cc1ccccc1-n1nc(SCC(=O)O)sc1=S
Cc1ccccc1-c1n[nH]c(=S)n1C
Cc1coc2c(O)cc3c(c12)OC1(N2CCCCC2)C(=O)NCCCC31 (stereo not drawn)
Cc1cc(C(=O)Nc2ccccc2N2CCOCC2)c2ccccc2n1
COc1ccc(C(=O)NNC(=S)NC(=O)c2ccccc2)cc1
COc1ccc(NC(=O)C2C3C=CC(C3)C2C(=O)NCc2ccccn2)c(OC)c1 (stereo not drawn)
O=C(CCc1[nH]c2ccccc2c1Sc1ccccc1)N(CCO)CCO
CC(C)OC(=O)c1ccc(COc2ccc3ccc(=O)oc3c2)o1
CCn1cc(C(=O)NC2CCCCCC2)c(=O)c2cc(S(=O)(=O)N3CCCCC3)ccc21
COc1ccc(CNc2c(CO)cnc3c2cnn3C)cc1
Cc1ccc(N(C(=O)C(F)(F)F)C(C(=O)NC2CCCCC2)c2ccncc2)cc1C (stereo not drawn)
COc1ccc(C(=O)OCC(=O)NCC2CCCCC2)cc1S(=O)(=O)N1CCCc2ccccc21
C/C(=N\NC(=O)CC(C)C)c1c(C(F)(F)F)[nH]n(-c2nc3ccccc3s2)c1=O
S=c1nc(C23CC4CC(CC(C4)C2)C3)nc2sccn12
N#CCCCn1c(O)c(N=NC(=O)C(O)c2ccccc2)c2ccccc21 (stereo not drawn)
O=C1CCC(Cc2ccccc2)N1 (stereo not drawn)
O=C(Cc1ccc(S(=O)(=O)N2CCCC2)s1)NC1CCCCCC1
CCCC1C(=O)N2C(N(C)C)=Nc3ccc(C)cc3N2C1=O (stereo not drawn)
CC(=O)NS(=O)(=O)c1ccc(N/C(N)=N/c2nc(C)cc(C)n2)cc1
O=C1CCCCN1CCCC(=O)N1CCCC(Nc2ccc(F)cc2)C1 (stereo not drawn)
Oc1ccc(C2Nc3cccc4cccc(c34)N2)cc1
Cc1ccc(NS(=O)(=O)c2cn(C)c(=O)n(C)c2=O)c(C)c1
CC[N+](C)(CC)CCC[n+]1c(-c2ccccc2)c2cc(N)ccc2c2ccc(N)cc21
Cn1c(=O)c2c(nc(N/N=C/c3cccs3)n2Cc2ccc(Br)cc2)n(C)c1=O
CCCCN1C(N)=NC[C@@H]1CC1CCCCC1
COc1ccc(C2CC(=O)n3c(nc4ccccc43)S2)cc1OC (stereo not drawn)
CCOC(=O)c1cn(Cc2cccc(C)c2)nn1
CC1CCN(S(=O)(=O)c2ccc3[nH]c(=O)ccc3c2)CC1
COc1ccc([N+](=O)[O-])cc1-c1nc2ccccc2nc1-c1ccccc1
Cc1nnc(SCC(=O)NC(=O)NC2CCCC2)n1N
CCc1cc2c(=O)c(-c3nc4ccccc4n3C)c(CCCC(=O)O)oc2cc1OC(=O)C(C)(C)C
CCCC1OC23CCCCC2C(C#N)(C#N)C1(C#N)C(=N)O3 (stereo not drawn)
Cc1csc(=NC(=O)c2ccccc2)n1CCO
COc1ccc(CCNS(=O)(=O)c2cccc([N+](=O)[O-])c2)cc1
CCN1CCCC1CNC(=O)c1cc2cc(OC)c(OC)cc2[nH]1 (stereo not drawn)
COc1ccc(CCNC(=S)NC(=O)/C=C/c2ccc(C)cc2)cc1OC
CC(=O)N1c2ccc(S(=O)(=O)N(C)CC(=O)N(C)Cc3ccccc3)cc2CC1C (stereo not drawn)
Fc1ccccc1COc1cccc2cccnc12
C/C(=N\NC(=O)c1ccoc1C)c1ccccc1O

B-score, active:
Nc1nc(C23CC4CC(CC(C4)C2)C3)cs1 15.8
COc1cc(OC)nc(N/N=C(\c2ccccc2)c2ccncc2)n1 9.14
Cc1ccnc(NC(=O)C(C)N2C(=O)c3ccccc3C2=O)c1 (stereo not drawn) 7.9
Cc1occc1C(=O)Nc1nnc(-c2ccncc2)s1 7.38
COC(=O)c1c(NC(=O)CN(c2ccc(C)c(C)c2)S(C)(=O)=O)sc2c1CCCC2 11.7
O=C1CCC([N+](=O)[O-])C(c2ccccc2Br)N1 (stereo not drawn) 8.17
Cn1cnnc1Sc1ccc(S(C)(=O)=O)cc1[N+](=O)[O-] 12.1
COc1ccc(OC)c(/C(C)=N\NC(=O)c2cc3cc(Cl)ccc3n2C)c1 6.86
Cc1c(C(=O)N2CCCc3ccccc32)sc2nc(-c3ccccc3)cn12 10.8
CCOc1ccc(C2=CC(c3ccccc3)n3ncnc3N2)cc1 (stereo not drawn) 7.44
CCC(C)c1ccc(O)c(/C=N/O)c1 (stereo not drawn) 6.88
NC(=O)c1c(Nc2nc3c(F)cccc3s2)sc2c1CCCC2 8.33
C/C(=N\NS(=O)(=O)c1cccc([N+](=O)[O-])c1)c1cc2ccccc2o1 8.87
CCS(=O)(=O)C1=NSC2=NC(=O)/C(=C\c3ccc(OS(=O)(=O)c4ccccc4)cc3)C(=N)N21 24.2
O=C(Nc1cccc(Cl)c1)c1cncn1-c1ccc(F)cc1 12.5
COc1ccc(C(=O)NC(=S)NC2CCCCC2)cc1 7.2
COc1c(C(C)C)oc2cc3oc(=O)ccc3cc12 9.1
CC(=O)Nc1cccc(OCC(=O)/C=C2\N(C)c3ccccc3C2(C)C)c1 6.96
CN1/C(=C\C=C2\N=C(c3ccc(F)cc3)OC2=O)C(C)(C)c2ccccc21 19.6
